Screens from PubChem BioAssay.
Dicer inh – inhibitors of human Dicer processing of pre-microRNA; AID 1347074; 6% of 47,000 active; cat-ELCCA pre-miR-21 Dicer processing, chemiluminescence; hits give high values; z-score at 25 µM; in the data active = z-score above about 3, passing the limit was not always enough;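 also: higher signal means more uncleaved substrate so more Dicer inhibition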
A number is an active result; . = inactive. Only a selection was taken, and hits are over-represented in it overall.

SMILES | Dicer inh
Cc1ccc(-c2cc(=O)c3c(=O)n(-c4ccccc4)[nH]c3[nH]2)cc1 | .
COc1cccc(C2C(C(=O)OC(C)C)=C(C)NC3=C2C(=O)CC(c2ccccc2)C3)c1OC (stereo not given) | 7.6
Cc1cccn2cc(-c3ccc(F)cc3)nc12 | .
O=C(c1ccncc1)N(c1ccc2oc(=O)sc2c1)S(=O)(=O)c1cccc2cccnc12 | 3.7
CCC(C)OC(=O)C1=C(C)NC2=C(C(=O)CC(c3ccccc3)C2)C1c1ccc(N(C)C)cc1 (stereo not given) | 3.3
COc1ccccc1N1CCN(S(=O)(=O)c2ccc(-c3ccno3)s2)CC1 | .
Cc1ccc(C(=O)n2nc(C)c(Sc3ncccn3)c2C)cc1 | .
COCCOC(=O)C1=C(C)NC2=C(C(=O)CCC2)C1c1coc2ccccc2c1=O (stereo not given) | .
O=C(COc1ccc(Cl)cc1)Nc1ccc(Cl)cn1 | .
CSC1=N/C(=C\c2ccc(Br)cc2)C(=O)S1 | .
Cc1ccc2nc(Nc3nc(C)cc(=O)[nH]3)nc(C)c2c1 | .
COc1ccc(OC)c(C2SCCN2S(=O)(=O)c2ccc(F)cc2)c1 (stereo not given) | .
Cc1cc(NC(=O)C(C)C)cc(-c2nc3cc(Cl)ccc3o2)c1O | .
CC(=O)Oc1ccccc1/C(=C/C=C(c1ccccc1)c1ccccc1)N1CCOCC1 | 4.31
Cc1nn(C(=O)c2ccccc2)c(C)c1Sc1nnnn1-c1ccccc1 | .
N#Cc1cc(Cl)ccc1Nc1ncnc(N)n1 | .
CCOC(=O)c1ccc(-n2c(C)c3c(OCC)cccc(=O)c3c2C)cc1 | 3.6
CCCN1C(=O)C(NC(C)=O)c2cc(C)cc(C)c21 (stereo not given) | .
COC(=O)c1ccc(C2Oc3c(OC)cccc3C3CC(c4cccs4)=NN32)cc1 (stereo not given) | .
OCCN1CCN(C2CCN(Cc3ccccc3Br)CC2)CC1 | .
Cc1[nH]n(-c2ccccc2)c(=O)c1N=Nc1c(C)n(C)n(-c2ccccc2)c1=O | .
Cc1cccc(-c2nc(N)nc(N)n2)c1 | .
CCCCSc1nnc2c(n1)OC(c1ccc([N+](=O)[O-])o1)Nc1ccccc1-2 (stereo not given) | .
CC(C)C(=O)N(c1cc2sc(=O)oc2c2ccccc12)S(=O)(=O)c1cccs1 | .
Oc1ccccc1C1=NN2C(C1)c1cc(Cl)ccc1OC2c1ccncc1 (stereo not given) | .
SMILES | Dicer inh
Fc1ccccc1CN1CCN(CCCc2ccccc2)CC1 | .
COC(=O)c1sccc1N/N=C(\C)c1ccc(NC(=O)C(Cl)Cl)cc1 | .
CCOC(=O)/C(C#N)=C/C=C(/c1ccc(Cl)cc1)N1CCOCC1 | .
CCOC(=O)C(NC(=O)c1cccc(Cl)c1)(Nc1ccc(C)c(C)c1)C(F)(F)F (stereo not given) | .
Cc1ccc(Cc2c(C)[nH]c3[nH]n(-c4ccccc4)c(=O)c3c2=O)cc1 | .
O=[N+]([O-])c1ccc2nc(-c3ccccc3)c(-c3ccccc3)nc2c1 | .
COc1ccccc1Oc1nc2c(c(=O)n(Cc3ccc(Cl)c(Cl)c3)c(=O)n2C)n1C | .
CCOC(=O)c1c(NC(=O)c2ccco2)sc2c1CCC2 | .
COc1ccc(-c2nnc(SC)o2)cc1 | .
N/C(=N\NC(=O)Nc1ccc(Cl)cc1)c1ccccn1 | .
Cc1c2occ(-c3ccc4c(c3)OCO4)c2cc2c1oc(=O)c1ccccc12 | .
CSc1nc2c(c(=O)n1C)C1(CCCC1)Cc1ccccc1-2 | 4.2
Cc1cccc(Nc2nc(-c3ccc(O)c(O)c3)cs2)n1 | 5.2
Nc1nc(-c2ccc(Cl)cc2)cs1 | .
CCOC(=O)NC1=C(C#N)C=Nc2ccccc2N1 | 23
COc1ccc(OC2C(=O)N(CCc3ccc(F)cc3)C2c2ccc3c(c2)OCO3)cc1 (stereo not given) | 3.3
CSc1nc2c(Cl)cccc2c2c1c(=O)n(Cc1ccc(Cl)cc1)n2C | .
C=CCOc1ccc(C2N3CC4(C)CN2CC(C)(C3)C4)cc1 (stereo not given) | .
O=c1[nH]c(/C=C\c2ccco2)c([N+](=O)[O-])c(=O)[nH]1 | .
COc1ccc(-c2ncnn2-c2ccc(Cl)cc2)cc1 | .
CCOCCCNC(=O)Cn1cnc2c1c(=O)n(C)c(=O)n2C | .
C#CCN1C(=O)c2ccccc2S1(=O)=O | .
CC(C)(C)c1ccccc1NC(=O)Nc1nc(-c2ccc(F)c(F)c2)cs1 | 3.69
Cc1ccc(Nc2nc(-c3ccccc3)cs2)nc1 | .
Cc1ccc(S(=O)(=O)NC2=NCN(Cc3ccccc3)CN2)cc1 | 4.62
SMILES | Dicer inh
c1ccc(CN2CCN(Cc3c[nH]c4ccccc34)CC2)cc1 | 6.88
O=C(CN1C(=O)NC2NC(=O)NC21)NC1CCCCC1 (stereo not given) | 3.2
Cc1nnc(N2C(=O)C(O)=C(C(=O)c3cccs3)C2c2ccc(C(C)C)cc2)s1 (stereo not given) | .
N#CCCN(Cc1ccccc1)C(=O)c1ccc(Cl)cc1 | .
CSC1=N/C(=C\c2ccc([N+](=O)[O-])s2)C(=O)N1CCOc1ccc(Cl)cc1 | .
CCOC(=O)CN1C(=O)C(O)(CC(=O)c2ccccc2)c2ccccc21 (stereo not given) | .
CC1=C(C(=O)OC(C)C)C(c2coc3ccccc3c2=O)C2=C(CC(c3cccs3)CC2=O)N1 (stereo not given) | 3.3
Cc1cccc(Nc2nc(-c3ccncc3)cs2)n1 | .
C=CCNc1oc(-c2ccc(F)cc2)nc1C#N | .
COc1cc(C2NC(=O)c3c(sc4c3CCN(C)C4)N2)cc(Br)c1OC (stereo not given) | .
CCn1c(/C=C/c2cccc(Br)c2)nc2ccccc2c1=O | .
O=C(CN1C(=O)c2cccc3cccc1c23)Nc1ccc(F)cc1 | .
O=C(O)CCCC(=O)Nc1ccc2c(c1)C(=O)OC2 | .
Brc1ccc(-c2noc(CSc3nc4ccccc4[nH]3)n2)cc1 | .
O=C1COCC(=O)N1CCc1c[nH]c2ccccc12 | .
Brc1ccc(-c2cnc(/C=C/C=C/N3CCOCC3)s2)cc1 | .
O=C(/C=C/Nc1cccc(Cl)c1)c1ccc(Cl)cc1 | .
N/C(=N\N=C\c1ccccc1)N/N=C/c1ccccc1 | .
Cc1ccc2[nH]c(=S)n(-c3ccc(S(=O)(=O)N4CCCCC4)cc3)c(=O)c2c1 | .
CCOC(=O)N/N=C/c1ccc2c(c1)OCO2 | .
CC1=CC(C)(C)N2C(=O)C(=O)c3cc(OC(=O)c4ccccc4Br)cc1c32 | .
Cc1ccc(CSc2nc(C)cc(=O)[nH]2)cc1 | .
COc1ccc(/C=N/N=C(\N)SCc2ccc(F)cc2)cc1 | .
Cc1cc(C)c2c(N)c(C(=O)NN)sc2n1 | .
CCCC(=O)N(c1ccc2oc(=O)sc2c1)S(=O)(=O)c1ccc(OC)c(OC)c1 | 4.2
SMILES | Dicer inh
COc1ccc(C2N(S(=O)(=O)c3ccc(C)cc3)CCN2S(=O)(=O)c2ccc(C)cc2)cc1 | 3.69
CCOC(=O)N/N=C(\C)c1ccc(C)cc1 | .
Nc1nnc(SCC(=O)Nc2ccc(F)c(F)c2F)s1 | .
CCCCc1c(COC)nc(N)[nH]c1=O | .
COc1ccc(C2C3C(=O)N(c4ccc(F)cc4)C(=O)C3ON2c2ccccc2)cc1 (stereo not given) | .
COC(=O)c1cc(NC(=O)c2ccc([N+](=O)[O-])o2)cc(C(=O)OC)c1 | .
c1coc(CNc2nc3ccccc3n2CCN2CCCCC2)c1 | 6.1
